Values joined by “and” are separate entries in the source; they are usually repeats but may differ in a detail not shown here. Equal values may be shown once. A number with no mark means an inactive call. Results filed as inconclusive are left out. Where a call stands in place of a potency, no number is given. Active and inactive are the calls of the source. Unless noted, calls come from the whole dose curve; as a rule, active = well fitted curve in the direction sought with a large enough effect in the repeat runs; inconclusive = weak or mixed curves; inactive = no such curve, though single readings can be large; an effect the other way counts as inactive or inconclusive.
Experiments:
[1] = qHTS assay for small molecule agonists of the p53 signaling pathway (AID 651631; calls by dose curve; note: nearly all actives have a fitted effect of over 15% in size; note: potency is the fitted concentration of half-maximal effect)
Method in brief: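 p53RE-bla HCT-116 cells; compounds 16 h, 37 °C; LiveBLAzer B/G FRET substrate 2 h RT; fluorescence intensity read-out, qHTS format.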

[2] = qHTS assay for small molecules that induce genotoxicity in human embryonic kidney cells expressing luciferase-tagged ATAD5 (AID 651632); note: nearly all actives have a fitted effect of over 15% in size; note: potency is the fitted concentration of half-maximal effect
Method in brief: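 HEK293T cells carrying a luciferase reporter tagged to ATAD5 were exposed to compound or DMSO vehicle for 16 hr at 37C, 5% CO2. Amplite was added, and after 30 min at room temperature luciferase activity was read as a marker of ATAD5 induction.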

[3] = qHTS assay for small molecule agonists of the p53 signaling pathway - cell viability (AID 651633; calls by dose curve; note: nearly all actives have a fitted effect of over 30% in size; note: potency is the fitted concentration of half-maximal effect)
Method in brief: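 p53RE-bla cells, seeded at 4,000 per well and rested 5 h at 37 C/5% CO2, received compounds in DMSO for 16 h at 37 C. CellTiter-Glo was then added, and luminescence was read after 30 min at room temperature to gauge cytotoxicity.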

[4] = qHTS assay for small molecules that induce genotoxicity in human embryonic kidney cells expressing luciferase-tagged ATAD5 - cell viability (AID 651634; calls by dose curve; note: nearly all actives have a fitted effect of over 25% in size; note: potency is the fitted concentration of half-maximal effect)
Method in brief: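 HEK293T cells expressing luciferase-tagged ATAD5 were exposed to compound or DMSO for 15.5 hr at 37C, 5% CO2. Viability was then read as live-cell protease activity by CellTiter-Fluor fluorescence after 30 min at 37C.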

[5] = qHTS assay for small molecule disruptors of the mitochondrial membrane potential - cell viability (AID 720634; calls by dose curve;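 note: human HepG2 liver cancer cells; series mostly up to about 83 µM; nearly all actives have a fitted effect of over 20% in size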)
Method in brief: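 HepG2 cells seeded overnight at 37 C, then exposed to compound or DMSO for 1 hr at 37 C, 5% CO2. m-MPI dye added, then CellTiter-Glo for 30 min at room temperature; viability read as ATP luminescence.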

[6] = qHTS assay to test for compound auto fluorescence at 590 nm (red) in HepG2 cells (AID 720674)
Method in brief: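 Rose Bengal sodium served as the red fluorophore standard. HepG2 monolayers (overnight attachment, MEM with 10% FBS) were exposed to test compounds for 1 hr at 37 C and read at Ex 540/Em 590 nm.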

[7] = qHTS assay to test for compound auto fluorescence at 535 nm (green) in HepG2 cells (AID 720675)
[8] = qHTS assay to test for compound auto fluorescence at 460 nm (blue) in HEK293 cells (AID 720678)
Method in brief: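 Blue read-out at excitation 405 nm and emission 460 nm follows overnight compound exposure of HEK293 cells at 37C in 5% CO2. Activity is given as auto fluorescence equivalency to triamterene.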

[9] = qHTS assay to test for compound auto fluorescence at 590 nm (red) in HEK293 cells (AID 720679)
Method in brief: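 Red channel, Ex/Em 540/590nm; signal expressed as equivalency to Rose Bengal sodium. HEK293, 2,000 cells/well, 10% dialyzed FBS; 23 nL compound pinned after 4-5 hr attachment; overnight 37C/5% CO2 before reading.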

[10] = qHTS assay for small molecule disruptors of the mitochondrial membrane potential (AID 720635); note: potency is the fitted concentration of half-maximal effect
Method in brief: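 HepG2 cells (2,000/well) attached overnight at 37C, then took compound for 1 hr at 37C, 5% CO2. Mito-MPS dye was added for 30 min; fluorescence was read at 490/535 nm (monomers) and 540/590 nm (aggregates).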

Row | Structure (SMILES) | Potency [1] | Potency [2] | Potency [3] | Potency [4] | Potency [5] | outcome [6] | outcome [7] | Potency [8] | outcome [9] | Potency [10] | fluorescence, relative to Rose Bengal [6] | fluorescence, % of fluorescein control [7] | fluorescence, % of triamterene [8] | fluorescence, % of fluorescent control [9]
1 | CN1CCCN=C1COC(=O)C(O)(c1ccccc1)C1CCCCC1 (centres undefined) | inactive | inactive | inactive | inactive | inactive | inactive | inactive | inactive | inactive | – | – | – | – | –
2 | CCC(OCCCOC)OC(C)=O (centres undefined) | inactive | inactive | inactive | inactive | inactive | inactive | inactive | inactive | inactive | – | – | – | – | –
3 | Brc1cc2ccccc2c2ccccc12 | inactive | inactive | inactive | inactive | inactive | inactive | inactive | inactive | inactive | – | – | – | – | –
4 | CC(=O)[C@H]1[C@H](C#N)C[C@H]2[C@@H]3CC=C4C[C@@H](O)CC[C@]4(C)[C@H]3CC[C@@]21C | inactive | inactive | inactive | inactive | – | inactive | inactive | inactive | inactive | inactive | – | – | – | –
5 | CCCCCCNC(=O)n1cc(F)c(=O)[nH]c1=O | 1.5 µM (active) | – | 0.668 µM (active) | inactive | inactive | inactive | – | inactive | inactive | – | – | – | – | –
6 | O=C=Nc1ccc(Cl)c(Cl)c1 | inactive | – | inactive | – | – | inactive | inactive | inactive | inactive | 7.57 µM (active) | – | – | – | –
7 | O=[N+]([O-])c1ccc(Nc2ccc(Nc3ccccc3)c(S(=O)(=O)O)c2)c([N+](=O)[O-])c1 | inactive | inactive | inactive | – | – | inactive | inactive | – | inactive | – | – | – | – | –
8 | COc1ccccc1N1CCN(CCCCNC(=O)c2ccc(-c3ccc(C(C)=O)cc3)cc2)CC1 | inactive | inactive | – | inactive | inactive | inactive | inactive | inactive | inactive | inactive | – | – | – | –
9 | CC(C)=CCC1C(=O)N(c2ccccc2)N(c2ccccc2)C1=O | 15 µM (active) | inactive | 21.1 µM (active) | – | inactive | inactive | inactive | inactive | inactive | – | – | – | – | –
10 | CN1C(=O)N(c2ccccc2Br)Cc2cnc(Nc3ccc4c(c3)OCC(CO)O4)nc21 (centres undefined) | 19.3 µM (active) | inactive | – | 54.5 µM (active) | – | inactive | inactive | inactive | inactive | 24.3 µM (active) | – | – | – | –
11 | Cc1ccc(OC(=O)c2ccccc2O)cc1 | inactive | inactive | inactive | inactive | – | inactive | inactive | inactive | inactive | inactive | – | – | – | –
12 | CC(C)C[C@H](NC(=O)[C@H](CCc1ccccc1)NC(=O)CN1CCOCC1)C(=O)N[C@@H](Cc1ccccc1)C(=O)N[C@@H](CC(C)C)C(=O)[C@@]1(C)CO1 | 0.0668 µM (active) | 0.106 µM (active) | 0.335 µM (active) | 0.211 µM (active) | – | inactive | inactive | inactive | inactive | – | – | – | – | –
13 | O=C1c2ccccc2C(=O)C1(O)O | 27.4 µM (active) | inactive | – | inactive | – | inactive | inactive | inactive | inactive | 24.5 µM (active) | – | – | – | –
14 | C=CC(=O)[O-].C=CC(=O)[O-].[Zn+2] | inactive | – | inactive | inactive | – | inactive | inactive | inactive | inactive | – | – | – | – | –
15 | O=C=Nc1cccc(C(F)(F)F)c1 | inactive | inactive | inactive | inactive | – | inactive | inactive | inactive | inactive | 2.15 µM (active) | – | – | – | –
16 | O=c1c(O)c(-c2ccc(O)cc2)oc2cc(O)cc(O)c12 | inactive | – | inactive | inactive | inactive | inactive | inactive | – | inactive | 3.84 µM (active) and 328 nM (active) | – | – | – | –
17 | C[C@@H](O[C@H]1OCCN(Cc2n[nH]c(=O)[nH]2)[C@H]1c1ccc(F)cc1)c1cc(C(F)(F)F)cc(C(F)(F)F)c1 | 29.8 µM (active) | inactive | 23.7 µM (active) | 23.7 µM (active) | – | inactive | inactive | inactive | inactive | – | – | – | – | –
18 | Cc1[nH]cnc1CN1CCc2c(c3ccccc3n2C)C1=O | inactive | inactive | inactive | inactive | – | inactive | inactive | inactive | inactive | inactive | – | – | – | –
19 | CCC(=O)OC | inactive | inactive | inactive | inactive | – | inactive | – | inactive | inactive | – | – | – | – | –
20 | CC(C)C=O | inactive | – | inactive | – | inactive | inactive | inactive | inactive | inactive | inactive | – | – | – | –
21 | CCCCCCC(C)(C)C(=O)O | inactive | inactive | inactive | inactive | – | inactive | inactive | inactive | inactive | inactive | – | – | – | –
22 | CC(C)C(O)(c1ccc(OC(F)(F)F)cc1)c1cncnc1 (centres undefined) | inactive | – | inactive | inactive | inactive | inactive | – | inactive | inactive | – | – | – | – | –
23 | CCC1NC(=O)c2cc(S(N)(=O)=O)c(Cl)cc2N1 (centres undefined) | inactive | – | inactive | inactive | – | – | – | – | – | – | 0.403% [at 18.6 µM] | 0.161% [at 18.6 µM] | -0.286% [at 18.6 µM] | -0.132% [at 18.6 µM]
24 | CC/C=C1/OC(=O)c2ccccc21 | inactive | – | inactive | inactive | inactive | inactive | – | inactive | inactive | inactive | – | – | – | –
25 | CC(C)COCC(CN(Cc1ccccc1)c1ccccc1)N1CCCC1 (centres undefined) | 13.3 µM (active) | inactive | 11.9 µM (active) | 9.44 µM (active) | – | inactive | inactive | inactive | inactive | – | – | – | – | –
26 | CC(=O)OCCN(CCOC(C)=O)c1ccc(N=Nc2ccc([N+](=O)[O-])cc2C#N)cc1 | inactive | inactive | inactive | 61.1 µM (active) | – | inactive | inactive | – | inactive | 6.86 µM (active) | – | – | – | –

From PubChem BioAssay (Tox21)
